Reference: PubChem BioAssay (Tox21)
“And” between values parts separate entries of the source, which are not always exact repeats. Identical values can stand only once. Inconclusive results are not listed. Entries that show only a call come without a potency. More than one record can exist for a structure, and the calls need not agree. The source made the active and inactive calls. The call rests on the fitted dose curve; in most records, active means well fitted activation curve with a large enough effect in the repeat runs; inconclusive means weak or mixed curves; inactive means no such curve, though single readings can be large or run the other way. Residues, ends and D or L forms follow the SMILES beside them.

Each compound was assayed against Nuclear receptor subfamily 1 group I member 2 (Homo sapiens) (UniProt O75469) (assay: Human pregnane X receptor (PXR) small molecule agonists, qHTS assay (AID 1346982; further: nearly all actives have a fitted effect of over 35% in size)). Conditions: PXR-Luc HepG2, CYP3A4 luciferase reporter, 24 h; series mostly up to 92.4 µM.
Description: National Center for Advancing Translational Sciences [NCATS]
NIH Chemical Genomics Center [NCGC]
U.S. Environmental Protection Agency [EPA]
National Institutes of Environmental Health Sciences [NIEHS]
National Toxicology Program [NTP]
The human pregnane X receptor (hPXR) regulates the expression of several drug metabolizing enzymes and induction of these proteins is a major mechanism for developing drug resistance in cancer. One such key enzyme catalyzing the drug metabolism is cytochrome P450 3A4 (CYP3A4). Changes in CYP3A4 expression affect drug metabolism, thereby reducing the therapeutic efficacy and altering toxicological response to a drug and which finally causes adverse drug interaction. To screen Tox21 libraries for compounds that activate hPXR-mediated CYP3A4 gene expression, PXR-Luc HepG2 cells were used.
PXR-Luc HepG2 cells were dispensed at 2,000 per well in 5uL of assay medium containing 5% charcoal-stripped FBS into white solid bottom 1536-well plates (Corning Life Sciences, Corning, NY) using a Multidrop Combi (Thermo Scientific, Waltham, MA) dispenser. The assay plates were incubated at 37 C and 5% CO2 for 5hr, and then 23nL of compounds dissolved in DMSO and positive control were transferred using a Pintool station (Wako, San Diego, CA). The assay plates were incubated at 37C and 5% CO2 for 24hr. For luciferase read, 4uL of ONE-Glo reagent (Promega Corporation, Madison, WI) was added to each well of the assay plates using Flying Reagent Dispenser (FRD, Aurora Discovery, San Diego, CA) and incubated the assay plates at room temperature for 30min. The luminescence signal was quantified using a ViewLux plate reader (Perkin Elmer, Shelton, CT).
Potency means the concentration at half of the fitted maximal effect.

Nuclear receptor subfamily 1 group I member 2 (Homo sapiens), sequence (O75469 whole entry, looked up): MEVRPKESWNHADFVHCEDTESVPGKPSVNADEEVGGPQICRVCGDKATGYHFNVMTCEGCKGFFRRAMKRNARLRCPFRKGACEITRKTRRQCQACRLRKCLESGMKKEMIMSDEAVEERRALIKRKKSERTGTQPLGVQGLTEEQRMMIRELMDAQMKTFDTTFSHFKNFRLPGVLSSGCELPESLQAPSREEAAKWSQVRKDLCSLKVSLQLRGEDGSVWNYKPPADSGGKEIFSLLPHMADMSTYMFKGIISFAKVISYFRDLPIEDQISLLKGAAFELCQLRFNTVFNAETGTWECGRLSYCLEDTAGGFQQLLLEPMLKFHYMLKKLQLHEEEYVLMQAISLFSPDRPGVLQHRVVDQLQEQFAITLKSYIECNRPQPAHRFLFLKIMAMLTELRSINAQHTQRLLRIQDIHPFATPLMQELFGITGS

**Q.** Which Potency does the source give for `CCC1(c2ccccc2)C(=O)NCNC1=O` here?
**A.** inactive

**Q.** For `O=C1CN(/N=C/c2ccc([N+](=O)[O-])o2)C(=O)N1`, which Potency is on record?
**A.** inactive

**Q.** How did the Potency turn out when `O=C(O)CCC(=O)O` was run?
**A.** inactive

**Q.** Which Potency does the source give for `O=c1ccc2ccccc2o1` here?
**A.** inactive

**Q.** `CCCCC(CC)COC(=O)/C=C/c1ccc(OC)cc1` (stereo not given) was tested. Which Potency did it give?
**A.** inactive

**Q.** Which Potency does the source give for `CC(O)CO` (stereo not given) here?
**A.** inactive

**Q.** How did the Potency turn out when `CC(O)C(=O)O` (stereo not given) was run?
**A.** inactive

**Q.** Which Potency does the source give for `COc1c2occc2cc2ccc(=O)oc12` here?
**A.** 61.5 µM (active) and 48.6 µM (active)

**Q.** With `OCCc1ccccc1` as the compound, how does the Potency read?
**A.** inactive

**Q.** With `NC(=O)c1cnccn1` as the compound, how does the Potency read?
**A.** inactive

**Q.** How did the Potency turn out when `O=C(O)CCCCCCCC(=O)O` was run?
**A.** inactive

**Q.** For `Nc1ccc(O)c(C(=O)O)c1`, which Potency is on record?
**A.** inactive

**Q.** With `OC(Cn1cncn1)(Cn1cncn1)c1ccc(F)cc1F` as the compound, how does the Potency read?
**A.** inactive

**Q.** `CC1(C)[C@@H]2CC[C@@]1(C)C(=O)C2` was tested. Which Potency did it give?
**A.** inactive

**Q.** `O=C(O)C(=O)O` was tested. Which Potency did it give?
**A.** inactive

**Q.** `O=C(c1ccccc1)C(O)c1ccccc1` (stereo not given) was tested. Which Potency did it give?
**A.** inactive

**Q.** `COC(=O)[C@H](Cc1ccccc1)NC(=O)[C@@H](N)CC(=O)O` (H-Asp-Phe-OMe) was tested. Which Potency did it give?
**A.** inactive

**Q.** With `CCCCOC(=O)CC(CC(=O)OCCCC)(OC(C)=O)C(=O)OCCCC` as the compound, how does the Potency read?
**A.** 6.68 µM (active) and 12.3 µM (active) and 13.7 µM (active)

**Q.** Which Potency does the source give for `Nc1ccc(S(=O)(=O)c2ccc(N)cc2)cc1` here?
**A.** inactive

**Q.** `Cn1c(=O)c2[nH]cnc2n(C)c1=O` was tested. Which Potency did it give?
**A.** inactive

**Q.** How did the Potency turn out when `NS(=O)(=O)c1cc(C(=O)O)c(NCc2ccco2)cc1Cl` was run?
**A.** inactive

**Q.** For `Cc1noc(NS(=O)(=O)c2ccc(N)cc2)c1C`, which Potency is on record?
**A.** inactive

**Q.** How did the Potency turn out when `O=C(O)c1cc(N=Nc2ccc(S(=O)(=O)Nc3ccccn3)cc2)ccc1O` was run?
**A.** inactive

**Q.** How did the Potency turn out when `CC(O)CN(CCN(CC(C)O)CC(C)O)CC(C)O` (stereo not given) was run?
**A.** inactive

**Q.** `Cc1cc(=O)[nH]c(=S)[nH]1` was tested. Which Potency did it give?
**A.** inactive

**Q.** Which Potency does the source give for `CC(=O)Nc1nnc(S(N)(=O)=O)s1` here?
**A.** inactive

**Q.** For `Cc1cc(=O)n(-c2ccccc2)n1C`, which Potency is on record?
**A.** inactive

**Q.** With `CCCCCCCCCCCCCCCC(=O)O` as the compound, how does the Potency read?
**A.** inactive

**Q.** For `O=C1NC(=O)c2ccccc21`, which Potency is on record?
**A.** inactive and 31.4 µM (active)

**Q.** `Cc1ccc(C)c(OCCCC(C)(C)C(=O)O)c1` was tested. Which Potency did it give?
**A.** inactive

**Q.** Which Potency does the source give for `Cc1ccccc1C(OCCN(C)C)c1ccccc1` (stereo not given) here?
**A.** inactive and 9.69 µM (active)

**Q.** Which Potency does the source give for `CC(=O)OCC(COC(C)=O)OC(C)=O` here?
**A.** inactive and 4.33 µM (active)

**Q.** How did the Potency turn out when `C/C=C/c1ccc(OC)cc1` was run?
**A.** inactive

**Q.** `CCCC(CCC)C(=O)O` was tested. Which Potency did it give?
**A.** inactive

**Q.** `O=C(O)CCCCC(=O)O` was tested. Which Potency did it give?
**A.** inactive

**Q.** `CC(C)(Oc1ccc(C2CC2(Cl)Cl)cc1)C(=O)O` (stereo not given) was tested. Which Potency did it give?
**A.** inactive

**Q.** How did the Potency turn out when `CCCCC1C(=O)N(c2ccccc2)N(c2ccccc2)C1=O` was run?
**A.** 27.1 µM (active) and 24.3 µM (active)

**Q.** `O=C(O)CS` was tested. Which Potency did it give?
**A.** inactive

**Q.** For `Nc1ccn([C@H]2CC[C@@H](CO)O2)c(=O)n1`, which Potency is on record?
**A.** inactive

**Q.** Which Potency does the source give for `CC(C)[C@@H]1CC[C@@H](C)C[C@H]1O` here?
**A.** 31 µM (active) and inactive
